# Reference: paper PMC7862700, “An all-to-all approach to the identification of sequence-specific readers for epigenetic DNA modifications on cytosine”
# Legend:
# Assay in all cases: DAPPL (digital affinity profiling via proximity ligation, sequencing); 10 mM Tris-HCl pH 7.5, 50 mM NaCl, 1 mM DTT, 4% glycerol, room temperature, 30 min; GST-TFs on glutathione beads, 16-mer random dsDNA library, 0.1% formaldehyde crosslink after washing; high values mean tight binding
# FEV = target: T1, FEV (Homo sapiens, UniProt Q99581 1-238); conditions: protein: recombinant; tags: N-terminal GST; dsDNA, one strand shown
# T1 sequence: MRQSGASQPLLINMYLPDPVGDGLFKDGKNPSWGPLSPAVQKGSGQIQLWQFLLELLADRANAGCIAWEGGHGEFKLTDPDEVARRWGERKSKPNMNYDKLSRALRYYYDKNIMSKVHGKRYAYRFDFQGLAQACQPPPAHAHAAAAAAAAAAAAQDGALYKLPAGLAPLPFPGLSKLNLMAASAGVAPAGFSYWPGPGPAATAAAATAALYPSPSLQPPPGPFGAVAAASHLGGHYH
# How it was run: (§1)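 A tag-only sample was pooled with DNA-barcoded human transcription factors that had been expressed in yeast as GST fusions and captured on glutathione beads. The pools were incubated for 30 min at room temperature with 200 nmole of a random double-stranded 16-mer DNA library in Tris/NaCl/DTT/glycerol buffer, then washed, crosslinked with 0.1% formaldehyde, proximity-ligated (BsaI/T4 ligase, 1 h, 37 °C), PCR-amplified and sequenced on an Illumina NextSeq500. Binding signal is each hexamer's read frequency for a factor divided by its frequency for the tag-only sample.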
# ETV5 = ETV5 (Homo sapiens, UniProt P41161 1-510); conditions: protein: recombinant; tags: N-terminal GST; dsDNA, one strand shown
# Chain of ETV5 (P41161 whole entry): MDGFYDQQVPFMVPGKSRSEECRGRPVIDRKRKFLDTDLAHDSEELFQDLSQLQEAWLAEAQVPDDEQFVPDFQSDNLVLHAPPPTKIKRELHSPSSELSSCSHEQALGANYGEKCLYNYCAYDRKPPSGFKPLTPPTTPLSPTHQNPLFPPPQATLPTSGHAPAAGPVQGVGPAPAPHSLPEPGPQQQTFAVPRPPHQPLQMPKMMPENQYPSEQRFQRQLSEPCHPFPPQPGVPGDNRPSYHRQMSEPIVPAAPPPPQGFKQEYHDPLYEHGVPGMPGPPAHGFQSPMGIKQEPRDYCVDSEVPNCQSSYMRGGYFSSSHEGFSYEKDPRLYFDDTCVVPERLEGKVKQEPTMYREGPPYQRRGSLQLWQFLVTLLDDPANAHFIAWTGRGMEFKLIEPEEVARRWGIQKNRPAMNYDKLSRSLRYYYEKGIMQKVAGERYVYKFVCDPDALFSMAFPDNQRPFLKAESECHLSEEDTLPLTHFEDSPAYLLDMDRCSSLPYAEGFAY
# How it was run: as §1
# HSF1 = HSF1 (Homo sapiens, UniProt Q00613 1-529); conditions: protein: recombinant; tags: N-terminal GST; chain copies: 3; dsDNA, one strand shown
# Chain of HSF1 (Q00613 whole entry): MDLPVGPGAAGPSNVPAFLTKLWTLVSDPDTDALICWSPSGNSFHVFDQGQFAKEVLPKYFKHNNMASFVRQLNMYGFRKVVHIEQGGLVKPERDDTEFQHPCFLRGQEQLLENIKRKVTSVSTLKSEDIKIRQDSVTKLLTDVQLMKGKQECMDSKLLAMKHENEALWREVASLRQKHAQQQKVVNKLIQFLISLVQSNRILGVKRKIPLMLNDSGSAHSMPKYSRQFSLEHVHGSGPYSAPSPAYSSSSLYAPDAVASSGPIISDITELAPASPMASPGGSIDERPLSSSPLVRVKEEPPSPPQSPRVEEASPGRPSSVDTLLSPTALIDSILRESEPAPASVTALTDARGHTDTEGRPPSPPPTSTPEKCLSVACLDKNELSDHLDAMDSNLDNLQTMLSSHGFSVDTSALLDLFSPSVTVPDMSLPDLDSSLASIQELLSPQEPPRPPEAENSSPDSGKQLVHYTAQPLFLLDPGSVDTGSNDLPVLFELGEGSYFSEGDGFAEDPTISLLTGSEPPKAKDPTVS
# How it was run: as §1
# SPIC = target: T2, SPIC (Homo sapiens, UniProt Q8N5J4 1-248); conditions: protein: recombinant; tags: N-terminal GST; dsDNA, one strand shown
# T2 sequence: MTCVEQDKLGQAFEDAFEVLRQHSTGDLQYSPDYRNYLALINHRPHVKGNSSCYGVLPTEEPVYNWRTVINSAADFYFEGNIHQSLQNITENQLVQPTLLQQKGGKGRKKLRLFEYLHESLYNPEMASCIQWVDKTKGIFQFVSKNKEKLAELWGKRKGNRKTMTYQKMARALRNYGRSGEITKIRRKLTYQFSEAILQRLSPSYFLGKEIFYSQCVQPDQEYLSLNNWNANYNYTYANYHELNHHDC
# How it was run: as §1
# ELF4 = ELF4 (Homo sapiens, UniProt Q99607 1-663); conditions: protein: recombinant; tags: N-terminal GST; dsDNA, one strand shown
# Chain of ELF4 (Q99607 whole entry): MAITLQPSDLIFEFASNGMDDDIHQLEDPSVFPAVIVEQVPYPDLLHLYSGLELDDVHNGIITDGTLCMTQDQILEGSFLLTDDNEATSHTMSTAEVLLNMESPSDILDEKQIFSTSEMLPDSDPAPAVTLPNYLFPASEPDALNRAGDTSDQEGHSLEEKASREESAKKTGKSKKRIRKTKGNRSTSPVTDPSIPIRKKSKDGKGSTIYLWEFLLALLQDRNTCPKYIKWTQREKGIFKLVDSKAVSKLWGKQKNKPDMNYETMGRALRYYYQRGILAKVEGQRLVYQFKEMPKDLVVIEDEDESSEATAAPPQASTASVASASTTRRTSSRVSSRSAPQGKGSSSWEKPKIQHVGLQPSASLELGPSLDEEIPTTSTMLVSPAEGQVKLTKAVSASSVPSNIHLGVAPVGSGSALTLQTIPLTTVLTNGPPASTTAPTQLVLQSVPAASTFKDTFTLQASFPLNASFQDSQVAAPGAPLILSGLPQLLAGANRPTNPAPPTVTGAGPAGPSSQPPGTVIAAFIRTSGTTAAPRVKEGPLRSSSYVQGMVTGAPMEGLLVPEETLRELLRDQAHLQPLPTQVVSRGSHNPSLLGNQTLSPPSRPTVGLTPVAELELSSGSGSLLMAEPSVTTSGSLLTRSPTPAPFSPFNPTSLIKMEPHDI
# How it was run: as §1
# ELK4 = target: T3, ELK4 (Homo sapiens, UniProt P28324-2 1-405); conditions: protein: recombinant; tags: N-terminal GST; dsDNA, one strand shown
# T3 sequence: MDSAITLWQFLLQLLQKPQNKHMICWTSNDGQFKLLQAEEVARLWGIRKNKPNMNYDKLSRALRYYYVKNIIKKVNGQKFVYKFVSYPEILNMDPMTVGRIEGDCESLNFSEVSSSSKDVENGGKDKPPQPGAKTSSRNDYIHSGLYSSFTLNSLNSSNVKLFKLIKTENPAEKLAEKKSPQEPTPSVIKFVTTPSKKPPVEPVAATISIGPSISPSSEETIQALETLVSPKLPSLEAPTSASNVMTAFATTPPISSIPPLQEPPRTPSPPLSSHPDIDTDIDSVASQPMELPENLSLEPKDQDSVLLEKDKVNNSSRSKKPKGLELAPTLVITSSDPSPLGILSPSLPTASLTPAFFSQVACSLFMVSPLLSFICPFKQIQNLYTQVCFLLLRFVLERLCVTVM
# How it was run: as §1
# ETV2 = target: T4, ETV2 (Homo sapiens, UniProt O00321 1-342); conditions: protein: recombinant; tags: N-terminal GST; dsDNA, one strand shown
# T4 sequence: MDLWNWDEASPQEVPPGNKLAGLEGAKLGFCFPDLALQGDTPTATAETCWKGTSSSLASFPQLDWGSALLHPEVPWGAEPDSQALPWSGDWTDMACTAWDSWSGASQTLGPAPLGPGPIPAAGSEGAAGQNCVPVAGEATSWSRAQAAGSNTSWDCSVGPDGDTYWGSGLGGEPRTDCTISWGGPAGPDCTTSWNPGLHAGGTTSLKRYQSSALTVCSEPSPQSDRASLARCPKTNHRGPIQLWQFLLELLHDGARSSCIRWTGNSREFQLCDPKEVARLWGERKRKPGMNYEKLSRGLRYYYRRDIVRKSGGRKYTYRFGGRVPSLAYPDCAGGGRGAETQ
# How it was run: as §1
# ELF3 = target: T5, ELF3 (Homo sapiens, UniProt P78545 1-371); conditions: protein: recombinant; tags: N-terminal GST; dsDNA, one strand shown
# T5 sequence: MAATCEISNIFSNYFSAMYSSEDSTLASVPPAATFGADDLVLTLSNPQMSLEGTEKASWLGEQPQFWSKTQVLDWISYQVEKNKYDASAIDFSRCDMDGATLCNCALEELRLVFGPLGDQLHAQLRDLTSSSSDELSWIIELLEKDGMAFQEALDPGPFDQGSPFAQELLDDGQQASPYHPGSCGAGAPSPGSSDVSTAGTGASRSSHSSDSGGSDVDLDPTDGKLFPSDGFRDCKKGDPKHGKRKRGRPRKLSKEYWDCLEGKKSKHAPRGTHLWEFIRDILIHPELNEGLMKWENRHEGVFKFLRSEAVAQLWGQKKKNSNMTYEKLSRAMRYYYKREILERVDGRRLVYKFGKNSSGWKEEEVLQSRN
# How it was run: as §1
# CRX = CRX (Homo sapiens, UniProt O43186 1-299); conditions: protein: recombinant; tags: N-terminal GST; dsDNA, one strand shown
# Chain of CRX (O43186 whole entry): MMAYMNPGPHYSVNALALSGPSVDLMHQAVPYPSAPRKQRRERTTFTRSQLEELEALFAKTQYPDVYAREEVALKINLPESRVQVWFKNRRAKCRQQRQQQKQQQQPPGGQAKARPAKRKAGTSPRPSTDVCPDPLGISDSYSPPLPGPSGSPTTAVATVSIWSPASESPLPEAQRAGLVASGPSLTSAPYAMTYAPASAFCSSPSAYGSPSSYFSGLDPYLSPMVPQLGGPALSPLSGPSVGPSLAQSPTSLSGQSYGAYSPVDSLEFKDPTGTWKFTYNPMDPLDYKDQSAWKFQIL
# How it was run: as §1
# ETV1 = ETV1 (Homo sapiens, UniProt P50549 1-477); conditions: protein: recombinant; tags: N-terminal GST; dsDNA, one strand shown
# Chain of ETV1 (P50549 whole entry): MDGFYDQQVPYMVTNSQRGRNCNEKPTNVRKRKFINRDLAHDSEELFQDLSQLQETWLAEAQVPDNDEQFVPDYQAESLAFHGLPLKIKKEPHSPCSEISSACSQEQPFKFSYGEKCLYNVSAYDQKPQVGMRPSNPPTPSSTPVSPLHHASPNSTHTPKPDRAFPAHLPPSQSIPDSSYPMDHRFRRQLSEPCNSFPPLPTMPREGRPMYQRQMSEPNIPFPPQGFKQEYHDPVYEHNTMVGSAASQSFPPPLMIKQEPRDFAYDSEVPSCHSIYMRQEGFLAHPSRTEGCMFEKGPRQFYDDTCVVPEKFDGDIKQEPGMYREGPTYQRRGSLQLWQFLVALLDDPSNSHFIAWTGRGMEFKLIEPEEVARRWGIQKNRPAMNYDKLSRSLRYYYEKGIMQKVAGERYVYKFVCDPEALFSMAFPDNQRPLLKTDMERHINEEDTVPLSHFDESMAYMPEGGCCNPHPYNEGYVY
# How it was run: as §1
# ERF = target: T6, ERF (Homo sapiens, UniProt P50548 1-548); conditions: protein: recombinant; tags: N-terminal GST; dsDNA, one strand shown
# T6 sequence: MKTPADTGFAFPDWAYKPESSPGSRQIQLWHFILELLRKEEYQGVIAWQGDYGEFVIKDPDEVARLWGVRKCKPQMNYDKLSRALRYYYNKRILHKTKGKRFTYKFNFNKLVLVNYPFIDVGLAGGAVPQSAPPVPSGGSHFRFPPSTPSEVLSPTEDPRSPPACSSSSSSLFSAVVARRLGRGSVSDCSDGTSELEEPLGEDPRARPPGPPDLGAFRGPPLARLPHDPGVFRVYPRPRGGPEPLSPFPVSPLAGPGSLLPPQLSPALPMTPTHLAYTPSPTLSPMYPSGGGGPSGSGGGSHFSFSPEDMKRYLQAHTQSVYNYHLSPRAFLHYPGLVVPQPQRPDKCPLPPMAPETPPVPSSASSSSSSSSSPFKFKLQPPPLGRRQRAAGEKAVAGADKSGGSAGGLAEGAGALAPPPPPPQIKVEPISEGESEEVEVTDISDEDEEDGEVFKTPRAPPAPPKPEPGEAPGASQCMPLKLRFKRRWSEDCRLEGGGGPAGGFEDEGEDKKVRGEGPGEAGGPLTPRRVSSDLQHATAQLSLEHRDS
# How it was run: as §1
# ETV3L = target: T7, ETV3L (Homo sapiens, UniProt Q6ZN32 1-361); conditions: protein: recombinant; tags: N-terminal GST; dsDNA, one strand shown
# T7 sequence: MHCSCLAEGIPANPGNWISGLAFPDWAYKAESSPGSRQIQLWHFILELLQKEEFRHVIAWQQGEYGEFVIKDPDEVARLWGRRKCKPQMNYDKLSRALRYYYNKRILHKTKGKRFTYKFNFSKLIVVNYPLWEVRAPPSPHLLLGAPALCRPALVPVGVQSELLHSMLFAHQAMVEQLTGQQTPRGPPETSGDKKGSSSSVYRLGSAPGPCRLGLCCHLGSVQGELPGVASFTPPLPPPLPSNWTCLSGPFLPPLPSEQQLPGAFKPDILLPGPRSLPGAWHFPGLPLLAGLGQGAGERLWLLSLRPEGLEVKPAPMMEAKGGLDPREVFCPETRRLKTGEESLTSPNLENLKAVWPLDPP
# How it was run: as §1
# ETS2 = target: T8, ETS2 (Homo sapiens, UniProt P15036 1-469); conditions: protein: recombinant; tags: N-terminal GST; dsDNA, one strand shown
# T8 sequence: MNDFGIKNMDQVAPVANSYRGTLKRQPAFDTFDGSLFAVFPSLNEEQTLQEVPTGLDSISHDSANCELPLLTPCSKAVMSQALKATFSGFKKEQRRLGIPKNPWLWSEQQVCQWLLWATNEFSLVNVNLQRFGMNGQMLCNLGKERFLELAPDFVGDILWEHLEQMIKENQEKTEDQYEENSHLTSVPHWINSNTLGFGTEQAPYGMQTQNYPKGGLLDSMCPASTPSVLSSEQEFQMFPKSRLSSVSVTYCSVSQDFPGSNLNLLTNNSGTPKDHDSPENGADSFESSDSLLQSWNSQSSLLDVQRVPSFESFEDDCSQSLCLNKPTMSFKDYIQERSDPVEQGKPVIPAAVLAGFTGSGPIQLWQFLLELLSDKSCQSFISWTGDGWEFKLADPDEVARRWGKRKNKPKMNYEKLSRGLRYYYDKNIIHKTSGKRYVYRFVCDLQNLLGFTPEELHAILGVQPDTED
# How it was run: as §1
# SPDEF = target: T9, SPDEF (Homo sapiens, UniProt O95238 1-335); conditions: protein: recombinant; tags: N-terminal GST; dsDNA, one strand shown
# T9 sequence: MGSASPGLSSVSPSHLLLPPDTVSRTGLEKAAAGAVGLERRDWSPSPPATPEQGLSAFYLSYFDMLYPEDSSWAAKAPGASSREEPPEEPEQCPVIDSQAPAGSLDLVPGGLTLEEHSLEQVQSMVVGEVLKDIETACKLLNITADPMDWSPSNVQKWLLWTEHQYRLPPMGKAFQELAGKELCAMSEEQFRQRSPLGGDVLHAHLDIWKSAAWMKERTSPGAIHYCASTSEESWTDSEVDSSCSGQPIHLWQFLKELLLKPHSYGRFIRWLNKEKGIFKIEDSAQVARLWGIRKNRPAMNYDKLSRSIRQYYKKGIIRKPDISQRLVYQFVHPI
# How it was run: as §1
# ETV7 = target: T10, ETV7 (Homo sapiens, UniProt Q9Y603 1-341); conditions: protein: recombinant; tags: N-terminal GST; dsDNA, one strand shown
# T10 sequence: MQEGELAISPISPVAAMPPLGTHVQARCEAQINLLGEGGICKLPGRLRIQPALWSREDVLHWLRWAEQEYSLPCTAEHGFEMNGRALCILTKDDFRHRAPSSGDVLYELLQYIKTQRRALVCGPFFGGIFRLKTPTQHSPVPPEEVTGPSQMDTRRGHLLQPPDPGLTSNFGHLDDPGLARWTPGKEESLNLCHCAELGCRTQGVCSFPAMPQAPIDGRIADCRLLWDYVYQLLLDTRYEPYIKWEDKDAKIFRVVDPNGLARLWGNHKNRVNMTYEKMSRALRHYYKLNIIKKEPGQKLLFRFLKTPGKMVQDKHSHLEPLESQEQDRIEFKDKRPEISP
# How it was run: as §1
# ELF5 = target: T11, ELF5 (Homo sapiens, UniProt Q9UKW6-2 1-255); conditions: protein: recombinant; tags: N-terminal GST; dsDNA, one strand shown
# T11 sequence: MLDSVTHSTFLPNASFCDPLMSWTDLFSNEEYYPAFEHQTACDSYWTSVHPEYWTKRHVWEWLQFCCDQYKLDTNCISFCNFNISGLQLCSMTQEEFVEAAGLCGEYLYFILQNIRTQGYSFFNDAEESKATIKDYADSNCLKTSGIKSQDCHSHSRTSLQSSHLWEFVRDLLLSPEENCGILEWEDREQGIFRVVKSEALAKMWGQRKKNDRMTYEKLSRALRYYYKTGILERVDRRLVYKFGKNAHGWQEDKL
# How it was run: as §1
# ETV3 = target: T12, ETV3 (Homo sapiens, UniProt P41162-2 1-143); conditions: protein: recombinant; tags: N-terminal GST; dsDNA, one strand shown
# T12 sequence: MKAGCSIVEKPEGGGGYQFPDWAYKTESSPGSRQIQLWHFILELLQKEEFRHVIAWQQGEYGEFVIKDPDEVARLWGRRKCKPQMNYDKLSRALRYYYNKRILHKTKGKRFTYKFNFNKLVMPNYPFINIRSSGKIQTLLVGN
# How it was run: as §1
# ETV6 = ETV6 (Homo sapiens, UniProt P41212 1-452); conditions: protein: recombinant; tags: N-terminal GST; dsDNA, one strand shown
# Chain of ETV6 (P41212 whole entry): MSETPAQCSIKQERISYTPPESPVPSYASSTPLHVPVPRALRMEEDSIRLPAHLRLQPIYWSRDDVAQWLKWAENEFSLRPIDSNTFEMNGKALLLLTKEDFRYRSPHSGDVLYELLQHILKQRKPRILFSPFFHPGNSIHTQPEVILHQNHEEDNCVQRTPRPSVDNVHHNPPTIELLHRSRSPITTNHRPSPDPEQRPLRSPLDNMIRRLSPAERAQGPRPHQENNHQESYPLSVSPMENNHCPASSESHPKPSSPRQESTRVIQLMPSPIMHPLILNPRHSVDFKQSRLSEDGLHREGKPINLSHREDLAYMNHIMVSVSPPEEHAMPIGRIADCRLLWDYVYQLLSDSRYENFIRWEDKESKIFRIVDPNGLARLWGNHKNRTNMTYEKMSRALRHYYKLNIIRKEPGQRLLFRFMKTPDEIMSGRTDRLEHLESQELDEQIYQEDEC
# How it was run: as §1
sequence,measurement,setting,value
CGAAAG,binding signal,FEV,"1.04 fold enrichment (6-mer frequency, TF over GST control)"
same,binding signal,ETV5,"1.1 fold enrichment (6-mer frequency, TF over GST control)"
same,binding signal,HSF1,"1.81 fold enrichment (6-mer frequency, TF over GST control)"
same,binding signal,SPIC,"1.03 fold enrichment (6-mer frequency, TF over GST control)"
same,binding signal,ELF4,"1.06 fold enrichment (6-mer frequency, TF over GST control)"
same,binding signal,ELK4,"1.09 fold enrichment (6-mer frequency, TF over GST control)"
same,binding signal,ETV2,"1.13 fold enrichment (6-mer frequency, TF over GST control)"
same,binding signal,ELF3,"1.21 fold enrichment (6-mer frequency, TF over GST control)"
same,binding signal,CRX,"1.11 fold enrichment (6-mer frequency, TF over GST control)"
same,binding signal,ETV1,"1.01 fold enrichment (6-mer frequency, TF over GST control)"
same,binding signal,ERF,"1.11 fold enrichment (6-mer frequency, TF over GST control)"
same,binding signal,ETV3L,"1.05 fold enrichment (6-mer frequency, TF over GST control)"
same,binding signal,ETS2,"1.11 fold enrichment (6-mer frequency, TF over GST control)"
same,binding signal,SPDEF,"1.07 fold enrichment (6-mer frequency, TF over GST control)"
same,binding signal,ETV7,"1.19 fold enrichment (6-mer frequency, TF over GST control)"
same,binding signal,ELF5,"1 fold enrichment (6-mer frequency, TF over GST control)"
same,binding signal,ETV3,"1.02 fold enrichment (6-mer frequency, TF over GST control)"
same,binding signal,ETV6,"1.02 fold enrichment (6-mer frequency, TF over GST control)"
